# Test results: PubChem BioAssay (EPA / NIEHS)
# Inconclusive results are not listed. The source made the active and inactive calls. Rule for the calls, unless noted: active = hit-call score of the fitted dose curve at least 0.9, where 1 is the maximum; inactive = score below 0.9.
# Key:
# [1] = ACEA_ER_80hr: ACEA Biosciences xCELLigence Real-Time Cell Analysis on Estrogen Receptor Agonism for Proliferation (AID 2282667; active = hit-call score of the fitted dose curve at least 0.9, where 1 is the maximum); conditions: T47D proliferation, impedance (xCELLigence), 80 h
# How it was run: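 T-47D cells monitored by electrical impedance (xCELLigence) with compound present throughout; 80 h timepoint, positive-direction fitting versus DMSO. Eight-point 1:4 dilutions from 100 uM final, duplicate plates.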
# [2] = ATG_CRE_CIS: Attagene CIS-FACTORIAL HepG2 Assay for human cAMP Responsive Element (CRE) binding protein 3 (AID 2282926); conditions: HepG2 CRE cis-reporter, Attagene multiplexed mRNA; actives raise or lower the signal
# How it was run: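 Induced reporter mRNA from a CRE cis element, measured in HepG2 among many multiplexed units at 24 h. Detection used RT-PCR plus capillary electrophoresis of fluorescent fragments; DMSO served as negative control.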
# [3] = molecular target: CCAAT/enhancer-binding protein beta (Homo sapiens) (UniProt P17676); experiment: ATG_C_EBP_CIS: Attagene CIS-FACTORIAL HepG2 Assay for human CCAAT/Enhancer Binding Protein (C/EBP) beta (AID 2282927); conditions: HepG2 Attagene cis-factorial transcription factor reporter; actives raise or lower the signal
# CCAAT/enhancer-binding protein beta (Homo sapiens), sequence (P17676 whole entry, looked up): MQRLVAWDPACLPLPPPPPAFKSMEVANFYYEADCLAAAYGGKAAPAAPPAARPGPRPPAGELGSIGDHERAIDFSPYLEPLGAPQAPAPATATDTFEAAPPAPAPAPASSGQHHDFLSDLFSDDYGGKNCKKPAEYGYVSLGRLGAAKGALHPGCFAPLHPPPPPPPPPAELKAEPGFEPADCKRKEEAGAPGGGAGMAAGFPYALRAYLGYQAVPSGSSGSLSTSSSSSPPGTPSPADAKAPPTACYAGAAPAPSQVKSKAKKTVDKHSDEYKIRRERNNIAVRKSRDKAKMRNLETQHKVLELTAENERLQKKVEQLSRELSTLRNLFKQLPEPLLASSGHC
# How it was run: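 HepG2, transient MRTU transfection, 24 h treatment. RT-PCR plus CE fluorescence; DMSO negative control, bidirectional fit.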
# [4] = ATG_CMV_CIS: Attagene CIS-FACTORIAL HepG2 Assay for human CMV (Internal Marker) (AID 2282928); conditions: HepG2 CMV promoter reporter, transcription factor profiling; actives raise or lower the signal;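 note: endpoint acts as a background internal control marker rather than a target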
# How it was run: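 Reporter transcripts from transfected HepG2 cells are isolated after 24 h of chemical dosing, reverse-transcribed and amplified. Fragments labeled with 6-FAM are cut with HpaI and quantified by capillary electrophoresis; DMSO defines baseline.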
# [5] = ATG_DR4_LXR_CIS: Attagene CIS-FACTORIAL HepG2 Assay for human Liver X Receptor (LXR), DR4 submotif (AID 2282929); conditions: HepG2 Attagene DR4 cis-reporter, mRNA transcription; actives raise or lower the signal
# How it was run: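 After transient transfection with multiplexed cis-promoter reporter units, HepG2 cells received test chemicals for 24 h. Reporter mRNA induction, detected by fluorescence after RT-PCR and capillary electrophoresis, was scored relative to DMSO.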
# [6] = molecular target: Aryl hydrocarbon receptor (Homo sapiens) (UniProt P35869); experiment: ATG_Ahr_CIS: Attagene CIS-FACTORIAL HepG2 Assay for human Aryl Hydrocarbon Receptor (Ahr) (AID 2282930); conditions: HepG2 AhR cis-factorial reporter transcription; actives raise or lower the signal
# Aryl hydrocarbon receptor (Homo sapiens), sequence (P35869 whole entry, looked up): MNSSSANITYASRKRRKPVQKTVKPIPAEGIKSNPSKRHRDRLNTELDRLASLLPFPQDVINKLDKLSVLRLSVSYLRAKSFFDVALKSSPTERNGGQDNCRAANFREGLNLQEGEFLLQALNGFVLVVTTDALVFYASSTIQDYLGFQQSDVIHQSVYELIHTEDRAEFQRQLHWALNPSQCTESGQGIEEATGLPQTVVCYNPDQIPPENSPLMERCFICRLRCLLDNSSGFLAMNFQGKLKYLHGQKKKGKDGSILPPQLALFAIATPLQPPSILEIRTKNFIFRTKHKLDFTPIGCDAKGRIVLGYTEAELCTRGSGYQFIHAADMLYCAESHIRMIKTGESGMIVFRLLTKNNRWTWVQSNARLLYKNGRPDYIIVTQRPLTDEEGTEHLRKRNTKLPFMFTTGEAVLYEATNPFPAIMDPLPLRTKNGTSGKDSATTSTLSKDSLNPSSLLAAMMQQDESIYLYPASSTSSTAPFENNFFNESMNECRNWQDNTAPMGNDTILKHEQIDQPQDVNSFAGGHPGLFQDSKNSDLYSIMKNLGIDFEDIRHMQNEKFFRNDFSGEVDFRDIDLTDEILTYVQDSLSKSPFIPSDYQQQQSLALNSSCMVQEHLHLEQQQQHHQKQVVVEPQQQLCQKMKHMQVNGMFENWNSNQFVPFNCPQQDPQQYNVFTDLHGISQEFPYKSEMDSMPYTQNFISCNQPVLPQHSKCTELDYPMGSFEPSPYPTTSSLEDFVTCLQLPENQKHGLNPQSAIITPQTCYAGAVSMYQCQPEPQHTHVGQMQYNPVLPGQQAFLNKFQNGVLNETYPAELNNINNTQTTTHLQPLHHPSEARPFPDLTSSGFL
# How it was run: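 Endogenous factor activity is tracked through cis-promoter reporter units transfected into HepG2 cells. Transcript levels at 24 h are read by fluorescent RT-PCR and capillary electrophoresis, with activity in either direction scored relative to DMSO.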
# [7] = ATG_AP_1_CIS: Attagene CIS-FACTORIAL HepG2 Assay for human Activator Protein 1 (AP-1) (AID 2282931); conditions: HepG2 Attagene cis-factorial AP-1 reporter mRNA; actives raise or lower the signal
# How it was run: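 After 24 h incubation with test chemical, RNA from transfected HepG2 cells was reverse-transcribed, amplified, fluorescently labelled and digested before capillary electrophoresis. Reporters were driven by cis-regulatory promoters; activity fitted bidirectionally versus DMSO.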
# [8] = ATG_AP_2_CIS: Attagene CIS-FACTORIAL HepG2 Assay for human Activator Protein 2 (AP-2) (AID 2282932); conditions: HepG2 AP-2 cis-reporter, Attagene transcription factor profiling; actives raise or lower the signal
# How it was run: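 Read-out: fluorescent reporter mRNA via RT-PCR and capillary electrophoresis, 24 h post-dose in transiently transfected HepG2. Endogenous factors drive cis-promoter reporters; gain or loss of signal fitted bidirectionally against DMSO.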
# [9] = ATG_BRE_CIS: Attagene CIS-FACTORIAL HepG2 Assay for human Bone Morphogenetic Protein (BMP) Response Element (BRE) (AID 2282933); conditions: HepG2 BMP response element reporter, Attagene transcription factor profiling; actives raise or lower the signal
# How it was run: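 Fluorescence-labelled reporter cDNA fragments, separated by capillary electrophoresis, gave the signal for this component of a 52-readout multiplex. HepG2 cells were transfected, exposed to chemicals for 24 h, and compared with DMSO using bidirectional fitting.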
# [10] = molecular target: Retinoic acid receptor alpha (Homo sapiens) (UniProt P10276); experiment: ATG_DR5_RAR_CIS: Attagene CIS-FACTORIAL HepG2 Assay for human Retinoic Acid Receptor Alpha (RARE), DR5 submotif (AID 2282934); conditions: HepG2 Attagene cis-factorial RARE DR5 reporter, mRNA; actives raise or lower the signal;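 for AC50: reporter responds to endogenous RAR alpha beta and gamma in HepG2 not RARA alone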
# Retinoic acid receptor alpha (Homo sapiens), sequence (P10276 whole entry, looked up): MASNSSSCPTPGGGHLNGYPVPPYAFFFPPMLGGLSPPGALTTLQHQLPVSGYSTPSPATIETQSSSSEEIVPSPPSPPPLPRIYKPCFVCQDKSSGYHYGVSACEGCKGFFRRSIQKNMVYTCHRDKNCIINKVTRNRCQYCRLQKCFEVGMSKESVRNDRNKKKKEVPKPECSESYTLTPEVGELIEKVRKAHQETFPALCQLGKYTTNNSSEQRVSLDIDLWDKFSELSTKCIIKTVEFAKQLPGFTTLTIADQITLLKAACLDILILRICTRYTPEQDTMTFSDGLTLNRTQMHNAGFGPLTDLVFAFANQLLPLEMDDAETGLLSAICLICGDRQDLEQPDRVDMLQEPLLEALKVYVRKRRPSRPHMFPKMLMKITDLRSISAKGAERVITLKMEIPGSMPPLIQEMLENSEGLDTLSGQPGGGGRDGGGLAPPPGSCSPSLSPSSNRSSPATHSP
# How it was run: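 After 24 h of chemical exposure, transiently transfected HepG2 cells were lysed for total RNA; the DR5-regulated reporter transcript was quantified via RT-PCR and capillary electrophoresis, with activity fitted bidirectionally against DMSO.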
# [11] = molecular target: Transcription factor E2F1 (Homo sapiens) (UniProt Q01094); experiment: ATG_E2F_CIS: Attagene CIS-FACTORIAL HepG2 Assay for human E2F Transcription Factor 1 (AID 2282935); conditions: HepG2 Attagene cis-reporter, E2F reporter RNA transcripts; actives raise or lower the signal
# Transcription factor E2F1 (Homo sapiens), sequence (Q01094 whole entry, looked up): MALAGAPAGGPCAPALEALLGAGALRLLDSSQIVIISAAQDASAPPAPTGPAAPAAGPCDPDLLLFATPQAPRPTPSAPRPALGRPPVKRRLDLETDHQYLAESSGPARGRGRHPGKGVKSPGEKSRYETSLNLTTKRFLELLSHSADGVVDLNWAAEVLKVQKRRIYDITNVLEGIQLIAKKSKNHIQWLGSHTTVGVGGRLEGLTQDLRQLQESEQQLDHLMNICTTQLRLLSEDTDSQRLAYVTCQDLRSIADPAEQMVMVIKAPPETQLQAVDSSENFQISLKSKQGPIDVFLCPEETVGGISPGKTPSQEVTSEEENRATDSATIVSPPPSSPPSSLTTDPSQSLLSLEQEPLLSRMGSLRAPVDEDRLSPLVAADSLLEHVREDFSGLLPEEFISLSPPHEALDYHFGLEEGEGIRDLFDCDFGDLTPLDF
# How it was run: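 Transient MRTU transfection of HepG2; 24 h compound exposure; RNA → oligo(dT) RT → PCR → FAM label → HpaI cut → CE fluorescence. Gain/loss of signal fit against DMSO.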
# [12] = ATG_E_Box_CIS: Attagene CIS-FACTORIAL HepG2 Assay for human Enhancer Box (E-box) (AID 2282936); conditions: HepG2 E-box cis-reporter transcription, actives raise or lower the signal
# How it was run: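 Transiently transfected HepG2, endogenous TF-driven reporters, 24 h dosing. Readout: RT-PCR plus capillary electrophoresis of fluorescent reporter fragments. Gain or loss of signal fitted bidirectionally against DMSO baseline.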
# [13] = ATG_M_61_CIS: Attagene CIS-FACTORIAL HepG2 Assay for M61 Transcription Factor (Internal Marker) (AID 2282937); conditions: HepG2 Attagene CIS-FACTORIAL M61 internal marker reporter; actives raise or lower the signal
# How it was run: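 Using transiently transfected HepG2 liver cells, reporter transcript levels were assessed 24 h post-dosing by RT-PCR and capillary electrophoresis. Changes in either direction were fitted relative to DMSO controls.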
# [14] = ATG_M_19_CIS: Attagene CIS-FACTORIAL HepG2 Assay for M19 Transcription Factor (Internal Marker) (AID 2282939); conditions: HepG2 Attagene CIS-FACTORIAL M19 internal marker reporter; actives raise or lower the signal
# How it was run: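 HepG2, MRTU transient transfection, 24 h dosing. Total RNA → RT-PCR → 6-FAM primer extension → HpaI digest → CE fluorescence. Bidirectional curve fit, DMSO negative control.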
# [15] = ATG_Ets_CIS: Attagene CIS-FACTORIAL HepG2 Assay for human Erythroblast Transformation Specific (ETS) (AID 2282941); conditions: HepG2 ETS cis-reporter transcription, actives raise or lower the signal
# How it was run: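 Bidirectional fit versus DMSO of reporter mRNA signal, detected by RT-PCR and capillary electrophoresis in HepG2 cells transiently transfected with cis-element reporters and dosed 24 h.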
# [16] = molecular target: Hepatocyte nuclear factor 3-beta (Homo sapiens) (UniProt Q9Y261); experiment: ATG_FoxA2_CIS: Attagene CIS-FACTORIAL HepG2 Assay for human Forkhead box A2 (FOXA2) (AID 2282942); conditions: HepG2 cis-reporter transcription factor activity, 24 h; actives raise or lower the signal
# Hepatocyte nuclear factor 3-beta (Homo sapiens), sequence (Q9Y261 whole entry, looked up, the tested form may be a part): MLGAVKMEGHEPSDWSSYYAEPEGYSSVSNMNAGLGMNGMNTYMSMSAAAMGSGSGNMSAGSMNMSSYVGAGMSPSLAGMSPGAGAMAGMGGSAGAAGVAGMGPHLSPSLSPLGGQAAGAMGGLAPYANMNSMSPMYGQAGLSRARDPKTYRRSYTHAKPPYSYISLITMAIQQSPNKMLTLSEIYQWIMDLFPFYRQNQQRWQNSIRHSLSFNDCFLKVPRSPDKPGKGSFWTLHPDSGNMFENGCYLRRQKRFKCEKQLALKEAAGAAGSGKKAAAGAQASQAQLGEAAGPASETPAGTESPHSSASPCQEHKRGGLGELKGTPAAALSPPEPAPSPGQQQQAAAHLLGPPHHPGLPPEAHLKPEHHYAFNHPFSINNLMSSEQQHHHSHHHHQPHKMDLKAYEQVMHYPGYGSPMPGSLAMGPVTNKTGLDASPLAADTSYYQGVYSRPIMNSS
# How it was run: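 Fluorescence signal of reporter cDNA fragments, separated by capillary electrophoresis, reflects endogenous transcription factor activity in transfected HepG2 after 24 h. Both increases and decreases fitted against DMSO.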
# [17] = ATG_FoxO_CIS: Attagene CIS-FACTORIAL HepG2 Assay for human Forkhead box O (FoxO) (AID 2282943); conditions: HepG2 Attagene cis-reporter, FoxO element, mRNA; actives raise or lower the signal
# How it was run: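 Transfected HepG2 reporter cells exposed to test chemical for 24 h; reporter RNA measured by reverse transcription, PCR and fluorescent capillary electrophoresis; curves fitted for increases and decreases against DMSO.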
# [18] = ATG_GATA_CIS: Attagene CIS-FACTORIAL HepG2 Assay for human GATA Binding Protein (AID 2282944); conditions: HepG2 GATA cis-element reporter, Attagene multiplex mRNA; actives raise or lower the signal
# How it was run: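 Cells: HepG2, transiently transfected with cis-regulated reporter transcription units. Exposure: 24 h. Detection: RT-PCR plus capillary electrophoresis of FAM-labeled fragments. Analysis: bidirectional, DMSO as baseline.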
# [19] = ATG_ERE_CIS: Attagene CIS-FACTORIAL HepG2 Assay for Estrogen Response Element (ERE) (AID 2282940); conditions: HepG2 ERE cis-reporter, Attagene RNA transcript; actives raise or lower the signal
# How it was run: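 After a 24 h chemical treatment, RNA from reporter-transfected HepG2 cells is reverse-transcribed, PCR-amplified and fluorescently labelled. Fragments separated by capillary electrophoresis give reporter signal; DMSO serves as negative control.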
# [20] = ATG_EGR_CIS: Attagene CIS-FACTORIAL HepG2 Assay for human Early Growth Response 1 (EGR1) (AID 2282938); conditions: HepG2 Attagene CIS-FACTORIAL EGR reporter mRNA; actives raise or lower the signal
# How it was run: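 Fluorescent capillary-electrophoresis signal of reporter cDNA fragments serves as read-out. HepG2 cells bear transiently transfected cis-promoter reporter units and are exposed 24 h; gain- or loss-of-signal is fitted against DMSO.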
compound,measurement,setting,value
CCCCCCC=O,AC50,[1],10.9 µM (active)
same,outcome,[2],inactive
same,outcome,[3],inactive
same,outcome,[4],inactive
same,outcome,[5],inactive
same,outcome,[6],inactive
same,outcome,[7],inactive
same,outcome,[8],inactive
same,outcome,[9],inactive
same,outcome,[10],inactive
same,outcome,[11],inactive
same,outcome,[12],inactive
same,outcome,[13],inactive
same,outcome,[14],inactive
same,outcome,[15],inactive
same,outcome,[16],inactive
same,outcome,[17],inactive
same,outcome,[18],inactive
OCCCc1ccccc1,outcome,[1],inactive
same,outcome,[2],inactive
same,outcome,[3],inactive
same,outcome,[4],inactive
same,outcome,[5],inactive
same,outcome,[6],inactive
same,outcome,[7],inactive
same,outcome,[8],inactive
same,outcome,[9],inactive
same,outcome,[10],inactive
same,outcome,[11],inactive
same,outcome,[12],inactive
same,outcome,[13],inactive
same,outcome,[14],inactive
same,outcome,[19],inactive
same,outcome,[15],inactive
same,outcome,[16],inactive
same,outcome,[17],inactive
same,outcome,[18],inactive
O=C(OCc1ccccc1)c1ccc(O)cc1,AC50,[1],10.5 µM (active)
same,outcome,[2],inactive
same,outcome,[3],inactive
same,outcome,[4],inactive
same,outcome,[5],inactive
same,outcome,[6],inactive
same,outcome,[7],inactive
same,outcome,[8],inactive
same,AC50,[9],123 µM (active)
same,outcome,[10],inactive
same,outcome,[11],inactive
same,outcome,[13],inactive
same,AC50,[20],93.4 µM (active)
same,outcome,[14],inactive
same,AC50,[19],8.77 µM (active)
same,outcome,[15],inactive
same,outcome,[16],inactive
same,outcome,[17],inactive
same,outcome,[18],inactive
CCCCc1ccc(Cl)cc1,outcome,[1],inactive
same,outcome,[2],inactive
same,outcome,[3],inactive
same,outcome,[4],inactive
same,outcome,[5],inactive
same,outcome,[6],inactive
same,outcome,[7],inactive
same,outcome,[8],inactive
same,outcome,[10],inactive
same,outcome,[11],inactive
same,outcome,[12],inactive
same,outcome,[13],inactive
same,outcome,[20],inactive
same,outcome,[14],inactive
same,outcome,[19],inactive
same,outcome,[15],inactive
same,outcome,[16],inactive
same,outcome,[17],inactive
C[Si](C)(C)N[Si](C)(C)C,outcome,[1],inactive
same,outcome,[2],inactive
same,outcome,[3],inactive
same,outcome,[4],inactive
same,outcome,[5],inactive
same,outcome,[6],inactive
same,outcome,[7],inactive
same,outcome,[8],inactive
same,outcome,[9],inactive
same,outcome,[10],inactive
same,outcome,[11],inactive
same,outcome,[12],inactive
same,outcome,[13],inactive
same,outcome,[14],inactive
same,outcome,[19],inactive
same,outcome,[15],inactive
same,outcome,[16],inactive
same,outcome,[17],inactive
same,outcome,[18],inactive
C=CC(C)(CCC=C(C)C)OC(=O)C=Cc1ccccc1 (configuration not stated),outcome,[1],inactive
same,outcome,[2],inactive
same,outcome,[3],inactive
same,AC50,[4],84.2 µM (active)
same,AC50,[5],27.1 µM (active)
same,outcome,[6],inactive
same,AC50,[7],100 µM (active)
same,outcome,[8],inactive
same,outcome,[9],inactive
same,outcome,[10],inactive
same,outcome,[12],inactive
same,outcome,[13],inactive
same,outcome,[20],inactive
same,outcome,[14],inactive
same,AC50,[19],17.7 µM (active)
same,outcome,[15],inactive
same,outcome,[16],inactive
same,outcome,[17],inactive
same,outcome,[18],inactive
CCCCCCCCCCCC(C)=O,outcome,[1],inactive
same,outcome,[2],inactive
same,outcome,[3],inactive
same,AC50,[4],124 µM (active)
same,AC50,[5],136 µM (active)
same,outcome,[6],inactive
same,AC50,[7],72.7 µM (active)
same,AC50,[8],153 µM (active)
same,outcome,[9],inactive
same,AC50,[10],69.4 µM (active)
same,outcome,[12],inactive
same,outcome,[13],inactive
same,AC50,[19],1.3 µM (active)
same,AC50,[15],160 µM (active)
same,outcome,[16],inactive
same,AC50,[17],171 µM (active)
C=CC(=O)OCCCCCCOC(=O)C=C,AC50,[1],10.5 µM (active)
same,outcome,[2],inactive
same,outcome,[3],inactive
same,AC50,[4],56.6 µM (active)
same,AC50,[5],49.7 µM (active)
same,outcome,[6],inactive
same,outcome,[7],inactive
same,outcome,[8],inactive
same,AC50,[9],24.5 µM (active)
same,outcome,[10],inactive
same,outcome,[11],inactive
same,outcome,[13],inactive
same,AC50,[20],66.6 µM (active)
same,outcome,[14],inactive
same,outcome,[19],inactive
same,outcome,[15],inactive
same,outcome,[16],inactive
same,outcome,[17],inactive
same,outcome,[18],inactive
